TDP1 cell CPT: qHTS for Inhibitors of human tyrosyl-DNA phosphodiesterase 1 (TDP1): qHTS in cells in presence of CPT. chicken DT40 Tdp1-/-;hTDP1 cells + 20 nM CPT, ATP luminescence, 48 h. 12% of 420,000 active. Potency, µM (doses to about 46.2 µM), for the others: at the highest dose activity change, negative = growth inhibition, most hits filed as inhibitors; further: potency means the concentration at half of the fitted maximal effect; on the % scale 0 is the no-effect control and ±100 the full control effect; nearly all actives have a fitted effect of over 55% in size
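Cell growth measured by CellTiter-Glo luminescence after a minimum 48 h, 37 C compound exposure with 20 nM CPT in Tdp1-knockout DT40 cells stably expressing hTDP1, seeded 400/well; qHTS titration format.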
TGFb inhibitor: qHTS for Inhibitors of TGF-b; 1.2% of 410,000 active; Potency, µM (titrated, usually from 46.1 µM), inactives show top-dose activity, negative = inhibition, hits mostly inhibitors; HepG2 CAGA-GFP TGF-b/SMAD3 reporter, GFP fluorescence, 18 h; TGF-beta stimulated, 500 pg/mL final; further: potency means the concentration at half of the fitted maximal effect; on the % scale 0 is the no-effect control and ±100 the full control effect; nearly all actives have a fitted effect of over 65% in size
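First, reporter cells (HEPG2 CAGA-GFP) rested 2 h at 37 degrees C. Next, compounds were pinned in and TGF-beta added to 500 pg/mL final. After 18 h, GFP was imaged per cell and summed per well.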
TDP1 inh: qHTS Assay for Inhibitors of Tyrosyl-DNA Phosphodiesterase (TDP1); recombinant TDP1, AlphaScreen DNA substrate cleavage; Potency, µM (series often up to 130 µM), for the others: at the top dose activity change, negative = inhibition, hits mostly inhibitors; 0.28% of 350,000 active; further: potency means the concentration at half of the fitted maximal effect; on the % scale 0 is the no-effect control and ±100 the full control effect; nearly all actives have a fitted effect of over 40% in size
Target sequence (Q9NUW8 whole entry, looked up): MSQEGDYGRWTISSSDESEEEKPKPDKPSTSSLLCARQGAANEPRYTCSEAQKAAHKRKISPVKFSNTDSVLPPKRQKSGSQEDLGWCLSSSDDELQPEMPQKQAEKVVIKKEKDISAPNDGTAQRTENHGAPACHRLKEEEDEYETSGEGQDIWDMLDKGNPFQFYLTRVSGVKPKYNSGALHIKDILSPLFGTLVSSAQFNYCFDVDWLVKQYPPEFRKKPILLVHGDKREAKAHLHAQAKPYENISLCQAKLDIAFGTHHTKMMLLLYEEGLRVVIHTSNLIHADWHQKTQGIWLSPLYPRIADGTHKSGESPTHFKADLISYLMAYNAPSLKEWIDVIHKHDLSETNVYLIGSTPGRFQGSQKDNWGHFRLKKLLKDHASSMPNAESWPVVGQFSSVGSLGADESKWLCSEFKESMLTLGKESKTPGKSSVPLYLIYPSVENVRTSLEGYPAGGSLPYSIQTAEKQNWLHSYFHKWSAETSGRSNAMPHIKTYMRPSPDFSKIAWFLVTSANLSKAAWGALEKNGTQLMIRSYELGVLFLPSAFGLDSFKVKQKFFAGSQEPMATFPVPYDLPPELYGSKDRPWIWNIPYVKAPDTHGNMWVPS
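Compounds were preincubated with Tdp1 (1 nM final) for 15 min at room temperature before substrate (15 nM final) started a 5 min reaction; beads (10 ug/ml final) were then added for 10 min before AlphaScreen detection.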
HepG2 viability: qHTS for Inhibitors of TGF-b: Cytotox Counterscreen; Potency, µM (doses to about 46.1 µM), for inactives: at the highest dose activity change, negative = cytotoxicity, usual class: cytotoxic; AID 588856, 2011; 0.76% of 410,000 active; HepG2 CAGA-GFP viability, ATP luminescence, 18 h; further: potency means the concentration at half of the fitted maximal effect
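HepG2 CAGA-GFP cells (1000/well, DMEM with 1% FBS) received compound, then TGF-beta at 500 pg/mL final, and were incubated 18 hours at 37 degrees C. Viability was read by CellTiter-Glo luminescence. Media-only wells were set as complete cell-killing and DMSO as no toxicity.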
IL1B secr inh: qHTS for Inhibitors of Inflammasome Signaling: IL-1-beta AlphaLISA Primary Screen; 4.7% of 360,000 active; activity change, % at 57.5 µM; THP-1 LPS/ATP IL-1B secretion, AlphaLISA, 16 h; active compounds read low; in the data active means activity change below about -50%; inconclusive means mostly about -30% to -49%; further: on the % scale 0 is the no-effect control and ±100 the full control effect
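Secreted IL-1B measured by AlphaLISA bead assay after 16 h compound exposure of THP-1 cells; compounds (final up to 57.5 uM) added 1 h before LPS (250 ng/mL) and ATP (1.25 mM) stimulation; lower signal means less secretion.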
TDP1 cell noCPT: qHTS for Inhibitors of human tyrosyl-DNA phosphodiesterase 1 (TDP1): qHTS in cells in absence of CPT; Potency, µM (series often up to 46.2 µM), inactives show at the top dose activity change, negative = growth inhibition, hits mostly inhibitors; 15% of 420,000 active; DT40 Tdp1-/- hTDP1 cells, no CPT, ATP luminescence, 48 h; further: potency means the concentration at half of the fitted maximal effect; on the % scale 0 is the no-effect control and ±100 the full control effect; nearly all actives have a fitted effect of over 55% in size
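DT40 Tdp1-/-;hTDP1 cells, no CPT (DMSO vehicle only), 400 cells/well; compounds pin-transferred; ≥48 hr, 37 °C; CellTiter-Glo 30 min RT dark, luminescence read.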
Numbers without * were called inactive; i = inactive; ? = inconclusive; nt = no result given; [ ] = another dose, or the depositor's remark. Hits are enriched below; roughly 18% of the tested compounds scored in any of these assays. Unless noted, the call rests on the fitted dose curve; in most records, active means well fitted curve in the direction sought with a large enough effect; inconclusive means small, poorly fitted or top-dose-only effect, or another doubt; inactive means no such curve, though single readings can be large; an effect the other way counts as inactive or inconclusive.

SMILES	TDP1 cell CPT	TGFb inhibitor	TDP1 inh	HepG2 viability	IL1B secr inh	TDP1 cell noCPT
Cc1ccc(C(=O)Nc2cccc(-c3nc(CNC(=O)C4CCCCC4)c(C)o3)c2)s1	1%	nt	nt	nt	nt	-14%
O=C1N(Cc2cccc(Cl)c2)C[C@@H]2C[C@@H](c3cccc4cccnc34)N3CCC[C@@]123	?	?	0%	-13%	-28	?
Cn1c(=O)n(-c2ccc(C(C)(C)C#N)cc2)c2c3cc(-c4cnc5ccccc5c4)ccc3ncc21	0.25µM*	?	nt	-15%[92.2 µM]	nt	0.05µM*
COc1ccc2nc(C)c3c(c2c1)OC(C(C)(Cl)Br)C3 (stereo not drawn)	?	?	nt	-3%	-13	18µM*
COc1ccc(S(=O)(=O)Nc2ccccc2-c2nnn(CC(=O)Nc3ccccc3OC)n2)cc1	6.5µM*	0%	3%	-2%	-1	8.2µM*
COc1ccc(CN2[C@@H](CC(=O)O)c3ccc(/C=C/C(=O)O)cc3S2(=O)=O)cc1	?	12%	nt	28%	nt	?
COC(=O)c1ccc(N2C(c3cc(OC)cc(OC)c3)=Cc3ccc(-c4ccc(C(N)=O)cc4)cc3C2CC(=O)C2CC2)cc1 (stereo not drawn)	?	nt	nt	nt	6	18µM*
Cc1ccc(NC(=O)CN2CCCN(S(=O)(=O)c3ccc(Br)s3)CC2)cc1	18µM*	?	2%	-2%	-28	18µM*
Cc1ccc(S(=O)(=O)N(C)C)cc1NC(=O)c1cncc(Br)c1	13µM*	?	4%	-26%	46	12µM*
CN(Cc1ccccc1)C(=C(Cl)Cl)/C(=C1/NCCN1C)[N+](=O)[O-]	-8%	0%	3%	18%	11	9%
COc1cc(OC)cc(-c2c(-c3cccs3)c3cc(-c4ccc5c(c4)OCCO5)ccc3n2C)c1	?	3%	1%	-3%	-5	15µM*
CC1=C(C(=O)Nc2ccccc2)C(c2ccncc2)n2nnnc2N1 (stereo not drawn)	-13%	-14%	1%	-22%	-24	?
CC(=O)NC(C)(c1ccccc1)c1nc(-c2cccc(F)c2)cs1 (stereo not drawn)	29µM*	2%	nt	-40%	nt	?
Cc1c(C(=O)NCCCN2CCCCC2)oc2ccc3c(c12)C(O)CC1(CCCCC1)O3 (stereo not drawn)	?	-7%	5%	1%	-4	16µM*
Nc1ccc(Sc2ccc([N+](=O)[O-])cc2)cc1	?	-16%	5%	-4%	-70*	?
CCC(C(=O)N1CCN(c2ccc(OC)cc2)CC1)n1nc(C)n2c(cc3occc32)c1=O (stereo not drawn)	18µM*	10µM*	8%	-20%	nt	18µM*
COc1ccc(OC)c(CNC(=O)C(C)n2c(C)c3cnn(-c4ccccc4)c(=O)c3c2C)c1 (stereo not drawn)	?	nt	5%	-24%	nt	12µM*
O=C(Cc1cc(C(F)(F)F)cc(C(F)(F)F)c1)Nc1c(-c2ccccc2)[nH][nH]c1=O	-3%	nt	nt	nt	19	-15%
COc1ccc(NC(=O)c2cc(C3CCCCN3C(=O)c3cc(F)ccc3C)on2)c(C)c1 (stereo not drawn)	12µM*	-26%	nt	-23%	27	8.2µM*
CCc1ccc(OCC(=O)Nc2c(C(=O)c3ccc(Br)cc3)oc3ccccc23)cc1	-3%	-1%	1%	-11%	nt	6%
CN1CCCN(Cc2nc(-c3cccc(C(F)(F)F)c3)no2)CC1	?	1%	0%	-31%	-14	16µM*
FC(F)(F)c1ccc(CN2C[C@@H]3C(c4ccc(C(F)(F)F)cc4)C4(c5cccnc5)CC3(C4)[C@H]2c2ccccc2)cc1 (stereo partly drawn)	15µM*	-25%	3%	-27%	47	15µM*
COCOCCn1cc(CN2CCS(=O)(=O)N(Cc3ccc(-c4cccc(CO)c4)cc3)C(CC(C)C)C2=O)nn1 (stereo not drawn)	?	2%	nt	2%	7	?
COc1ccc(Nc2nc(NCc3ccco3)nc(N/N=C/c3ccc(O)cc3)n2)cc1	?	5%	-5%	-8%	-69*	?
COc1cc(=O)n2c(c1C(=O)N(C)Cc1nccs1)CCN(Cc1cccc(F)c1F)CC2	7%	nt	nt	nt	nt	-10%
SMILES	TDP1 cell CPT	TGFb inhibitor	TDP1 inh	HepG2 viability	IL1B secr inh	TDP1 cell noCPT
O=C(NC1CCCC1)c1ccc2c(=O)n(Cc3ccccc3)c(SCc3cccc([N+](=O)[O-])c3)nc2c1	-24%	?	4%	-10%	nt	-20%
CCCN(CC(=O)Nc1ccc(Cl)cc1Cl)C(=O)/C=C/c1cc(OC)ccc1OC	?	?	5%	-4%	0	29µM*
O=C(Nc1ccc(-c2nc3cccnc3s2)cc1)c1ccco1	?	-10%	2%	-2%	-23	13µM*
CC1(C)CSC(C)(C)C(=O)N1	-15%	2%	nt	5%	12	-7%
CCOC(=O)[C@]12CCCC=C1N(Cc1ccc(Cl)cc1Cl)C(=O)[C@H](CC(=O)NCc1cccs1)C2	?	nt	nt	nt	-29	?
Cc1cccc(NS(=O)(=O)c2c(C)nc3sccn3c2=O)c1C	-6%	7%	-3%	-18%	nt	-23%
CCn1c(=O)n(CC)c2cc(N3CCCC3)c(NC(=O)c3ccccc3C)cc21	16µM*	-12%	8%	1%	8	21µM*
COc1ccc(F)cc1CN1CCN(C(=O)c2ccc(S(=O)(=O)N3CCCCCC3)cc2)CC1	?	11%	nt	-21%	-1	?
COc1ccc(-c2nnc(NC(=O)c3ccc(S(=O)(=O)N4COCC4(C)C)cc3)o2)cc1	3.7µM*	-2%	14%	-1%	25	3.7µM*
CCN(CC(=O)Nc1c(F)cccc1F)C(=O)c1cccc(S(=O)(=O)N2CCCCCC2)c1	-20%	11%	0%	1%	-18	?
CCOc1ccccc1CN1CCCC(CNS(=O)(=O)c2ccc(OC)cc2)C1 (stereo not drawn)	?	-19%	-1%	-30%	-5	?
CCOC(=O)C(CC)Sc1ccc2nnc(CCNS(=O)(=O)c3ccc(C)cc3)n2n1 (stereo not drawn)	?	-14%	0%	-32%	nt	?
Cc1c(C(=O)N(C)C)sc2c1c(=O)n(-c1ccc(Cl)c(Cl)c1)c(=O)n2CC(=O)N1CCCCC1C (stereo not drawn)	7%	-31%	6%	-16%	nt	6%
C[C@H](CO)N1C[C@H](C)[C@@H](CN(C)C)Oc2c(NS(=O)(=O)c3cn(C)cn3)cccc2C1=O	9%	-9%	1%	-9%	11	-4%
Cn1c(=O)oc2cc(S(=O)(=O)CCC(=O)N3CCN(c4cccc(Cl)c4)CC3)ccc21	18µM*	10%	5%	20%	nt	12µM*
CC(C)[C@H](NC(=O)OC(C)(C)C)c1cc(C(=O)NCCc2c[nH]c3ccccc23)c(N)s1	16µM*	nt	nt	nt	-2	21µM*
CC(C)Oc1cccc(-c2cc(C(=O)N3CCN(S(C)(=O)=O)CC3)c3ccccc3n2)c1	?	24%	9%	0%	11	10µM*

Bioassay records (PubChem)
